Results reported in PubChem BioAssay (NCATS).
Inconclusive results are not listed. Calls of active or inactive are those of the source. Unless noted, calls come from the whole dose curve.

Tests used:
[1] = molecular target: Glucocorticoid receptor (Homo sapiens) (UniProt P04150); assay: qHTS assay for small molecule agonists of glucocorticoid receptor signaling (AID 588532; active = well fitted curve in the direction sought with a large enough effect in the signal ratio, with a control signal flat; the % refers to the signal ratio;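 note: 100% = dexamethasone at 0.1 µM and 0% = DMSO only wells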); details: HeLa MMTV-bla, beta-lactamase ratio, agonist, 18 h; stronger effect = higher value; percent of dexamethasone control, DMSO zero
In short: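 Quantitative HTS using CellSensor MMTV-bla HeLa cells in charcoal/dextran-treated serum; compounds tested up to 92 uM. After 18 h at 37 C, CCF4 dye reported reporter induction.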

[2] = molecular target: Glucocorticoid receptor (Homo sapiens) (UniProt P04150); assay: qHTS assay for small molecule antagonists of glucocorticoid receptor signaling (AID 588533; active = well fitted inhibition curve with a large enough effect in the signal ratio, with a control signal flat, not every such curve was filed as active; the % refers to the signal ratio;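 note: cells stimulated with 2 nM dexamethasone as agonist; % is set by controls: 0 for no effect and ±100 for the full control effect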); details: HeLa MMTV-bla, GRE beta-lactamase ratio, antagonist mode, 18 h; series mostly up to 76.8 µM
In short: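 Antagonist-mode qHTS: compound titrations added to GRE-bla HeLa cells, then dexamethasone 2 nM final; 18 h, 37 C. CCF4 FRET fluorescence normalized to dexamethasone and DMSO; IC50 from Hill fit.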

[3] = qHTS assay for small molecule antagonists of peroxisome proliferator-activated receptor delta signaling (AID 588535; active = well fitted inhibition curve with a large enough effect in the signal ratio, with a control signal flat, not every such curve was filed as active; the % refers to the signal ratio;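 for max response: cells co-treated with a PPAR-delta agonist as stimulator during compound exposure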); details: HEK293T PPARd-UAS-bla, beta-lactamase FRET ratio, 18 h; 460 nm channel
In short: (§1)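 Antagonist-mode qHTS using GeneBLAzer PPAR-delta-UAS-bla HEK293T cells; compound exposure 18 hrs at 37 C over a titration. Ratiometric CCF4 fluorescence at 460/530 nm; concentration-response points fitted to the Hill equation.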

[4] = molecular target: Peroxisome proliferator-activated receptor delta (Homo sapiens) (UniProt Q03181); assay: as above; details: HEK293T PPARd-UAS-bla, beta-lactamase FRET ratio, 18 h; series mostly up to 76.7 µM
In short: as §1

[5] = molecular target: Peroxisome proliferator-activated receptor gamma (Homo sapiens) (UniProt P37231); assay: qHTS assay for small molecule antagonists of peroxisome proliferator-activated receptor gamma signaling (AID 588537; active = well fitted inhibition curve with a large enough effect in the signal ratio, with a control signal flat, not every such curve was filed as active; the % refers to the signal ratio;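 note: reporter cells co-stimulated with 50 nM rosiglitazone agonist during compound treatment; % of control where 0% means no effect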); details: HEK293 PPARg-UAS-bla, beta-lactamase ratio, antagonist mode; series mostly up to 76.8 µM
In short: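 Cell-based beta-lactamase assay; GW9662 served as the antagonist control. Stimulation used rosiglitazone, final 50 nM, 16 h, 37 C.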

[6] = molecular target: Vitamin D3 receptor (Homo sapiens) (UniProt P11473); assay: qHTS assay for small molecule antagonists of vitamin D receptor signaling (AID 588541); details: HEK293T VDR-UAS-bla, beta-lactamase ratio, antagonist mode; series mostly up to 76.7 µM;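 note: receptor activated by calcitriol during compound treatment; % is set by controls: 0 for no effect and ±100 for the full control effect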
In short: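 Antagonist-mode beta-lactamase reporter assay: HEK293T VDR-UAS-bla cells were exposed to titrated compound alongside 1-alpha,25-dihydroxyvitamin D3 at 3 nM final for 16 h. Values were normalized to the 50 nM agonist control and DMSO basal, with IC50 and efficacy from Hill equation fits.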

[7] = molecular target: Vitamin D3 receptor (Homo sapiens) (UniProt P11473); assay: qHTS assay for small molecule agonists of vitamin D receptor signaling (AID 588543); details: HEK293T VDR-UAS-bla, beta-lactamase ratio, 16 h; series mostly up to 76.8 µM;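 note: 0% = DMSO basal and 100% = reference agonist control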
In short: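 Agonist-mode beta-lactamase reporter: HEK293T VDR-UAS-bla cells in charcoal-stripped 2% FBS, compound series 16 h 37 C, CCF4 2 h RT. EC50 from Hill fit, scaled against DMSO and 50 nM calcitriol control.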

[8] = molecular target: Thyroid hormone receptor beta (Homo sapiens) (UniProt P10828); assay: qHTS assay for small molecule agonists of thyroid hormone receptor beta signaling (AID 588545); details: TR-UAS-bla GripTite HEK 293, beta-lactamase ratio, agonist mode, 18 h, percent of T3 response, DMSO as zero; series mostly up to 76.7 µM
In short: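 In this cell-based screen, titrated compounds act on HEK 293 cells held in medium with 2% charcoal/dextran FBS, NEAA and pyruvate for 18 hrs at 37 C. Responses are expressed relative to T3 (10 nM) as 100% and basal DMSO as 0%.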

[9] = qHTS assay for small molecule antagonists of retinoid X receptor alpha signaling (AID 588546; active = well fitted inhibition curve with a large enough effect in the signal ratio, with a control signal flat, not every such curve was filed as active; the % refers to the signal ratio;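 note: cells stimulated with 9-cis-retinoic acid as agonist; % is set by controls: 0 for no effect and ±100 for the full control effect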); details: HEK293T RXRa-UAS-bla, beta-lactamase ratio, antagonist mode; measured here: W530 green channel, cytotoxicity proxy
In short: (§2)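 Beta-lactamase reporter inhibition, read as CCF4 fluorescence ratio (ex 405, em 460/530 nm) after 2 h at RT. HEK293T UAS-bla cells, 2500/well, were stimulated with 9-cis-RA at 500 or 100 nM final alongside test compound for 18 h at 37 C.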

[10] = molecular target: Retinoic acid receptor RXR-alpha (Homo sapiens) (UniProt P19793); assay: as above; details: HEK293T RXRa-UAS-bla, beta-lactamase ratio, antagonist mode
In short: as §2

Sequence of Vitamin D3 receptor (Homo sapiens) (P11473 whole entry, looked up): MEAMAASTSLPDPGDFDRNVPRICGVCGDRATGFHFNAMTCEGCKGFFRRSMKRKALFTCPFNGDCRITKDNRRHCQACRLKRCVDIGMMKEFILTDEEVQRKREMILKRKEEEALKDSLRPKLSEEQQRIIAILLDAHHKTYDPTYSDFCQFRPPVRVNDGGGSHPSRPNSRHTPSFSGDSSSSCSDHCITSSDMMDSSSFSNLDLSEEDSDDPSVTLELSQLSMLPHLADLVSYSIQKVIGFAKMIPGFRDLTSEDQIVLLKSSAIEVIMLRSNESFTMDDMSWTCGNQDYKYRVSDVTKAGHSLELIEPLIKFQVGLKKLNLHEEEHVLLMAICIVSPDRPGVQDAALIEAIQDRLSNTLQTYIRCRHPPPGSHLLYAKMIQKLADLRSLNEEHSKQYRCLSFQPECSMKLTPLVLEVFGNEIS
Sequence of Glucocorticoid receptor (Homo sapiens) (P04150 whole entry, looked up): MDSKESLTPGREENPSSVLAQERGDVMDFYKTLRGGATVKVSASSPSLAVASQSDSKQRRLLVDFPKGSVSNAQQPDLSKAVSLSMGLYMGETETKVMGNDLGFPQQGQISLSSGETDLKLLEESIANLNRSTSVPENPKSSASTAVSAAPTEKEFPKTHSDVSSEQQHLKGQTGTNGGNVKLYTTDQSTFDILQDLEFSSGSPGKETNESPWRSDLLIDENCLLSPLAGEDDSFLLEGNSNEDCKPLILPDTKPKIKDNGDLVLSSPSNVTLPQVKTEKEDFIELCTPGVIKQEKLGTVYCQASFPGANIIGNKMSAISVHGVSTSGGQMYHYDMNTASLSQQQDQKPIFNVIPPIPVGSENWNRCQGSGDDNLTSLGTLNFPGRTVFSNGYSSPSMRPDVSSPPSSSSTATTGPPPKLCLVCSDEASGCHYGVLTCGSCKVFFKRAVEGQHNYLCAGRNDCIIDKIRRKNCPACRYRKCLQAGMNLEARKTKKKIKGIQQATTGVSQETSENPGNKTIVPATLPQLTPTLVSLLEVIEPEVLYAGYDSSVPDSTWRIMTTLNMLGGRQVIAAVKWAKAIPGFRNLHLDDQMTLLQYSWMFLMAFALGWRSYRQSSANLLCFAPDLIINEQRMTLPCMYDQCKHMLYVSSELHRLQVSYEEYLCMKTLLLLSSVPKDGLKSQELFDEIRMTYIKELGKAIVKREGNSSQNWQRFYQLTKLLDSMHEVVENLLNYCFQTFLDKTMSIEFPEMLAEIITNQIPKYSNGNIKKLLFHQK
Sequence of Retinoic acid receptor RXR-alpha (Homo sapiens) (P19793 whole entry, looked up): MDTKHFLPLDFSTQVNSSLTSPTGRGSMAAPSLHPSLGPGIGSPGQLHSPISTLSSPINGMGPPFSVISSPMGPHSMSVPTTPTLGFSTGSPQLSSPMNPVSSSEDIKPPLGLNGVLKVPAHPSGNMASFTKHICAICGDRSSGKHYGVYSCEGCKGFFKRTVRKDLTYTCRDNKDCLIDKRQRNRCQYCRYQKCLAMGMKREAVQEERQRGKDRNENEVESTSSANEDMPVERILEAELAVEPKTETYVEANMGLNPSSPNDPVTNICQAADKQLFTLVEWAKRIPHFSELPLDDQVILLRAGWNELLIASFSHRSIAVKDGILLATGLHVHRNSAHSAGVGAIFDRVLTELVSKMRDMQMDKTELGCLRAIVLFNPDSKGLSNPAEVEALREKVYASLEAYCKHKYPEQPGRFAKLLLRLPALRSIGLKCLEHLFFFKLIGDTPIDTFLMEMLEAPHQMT
Sequence of Peroxisome proliferator-activated receptor delta (Homo sapiens) (Q03181 whole entry, looked up): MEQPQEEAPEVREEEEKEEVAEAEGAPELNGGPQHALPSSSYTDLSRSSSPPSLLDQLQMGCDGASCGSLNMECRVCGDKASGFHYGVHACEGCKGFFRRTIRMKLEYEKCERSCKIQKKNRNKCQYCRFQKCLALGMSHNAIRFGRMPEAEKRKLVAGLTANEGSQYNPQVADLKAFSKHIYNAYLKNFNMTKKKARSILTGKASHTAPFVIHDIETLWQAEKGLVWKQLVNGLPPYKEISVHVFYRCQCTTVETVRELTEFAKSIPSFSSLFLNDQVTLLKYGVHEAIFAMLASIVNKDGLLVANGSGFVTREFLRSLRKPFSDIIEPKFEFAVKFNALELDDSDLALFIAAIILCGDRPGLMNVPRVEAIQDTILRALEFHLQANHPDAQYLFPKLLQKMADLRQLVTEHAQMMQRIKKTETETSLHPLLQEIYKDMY
Sequence of Peroxisome proliferator-activated receptor gamma (Homo sapiens) (P37231 whole entry, looked up): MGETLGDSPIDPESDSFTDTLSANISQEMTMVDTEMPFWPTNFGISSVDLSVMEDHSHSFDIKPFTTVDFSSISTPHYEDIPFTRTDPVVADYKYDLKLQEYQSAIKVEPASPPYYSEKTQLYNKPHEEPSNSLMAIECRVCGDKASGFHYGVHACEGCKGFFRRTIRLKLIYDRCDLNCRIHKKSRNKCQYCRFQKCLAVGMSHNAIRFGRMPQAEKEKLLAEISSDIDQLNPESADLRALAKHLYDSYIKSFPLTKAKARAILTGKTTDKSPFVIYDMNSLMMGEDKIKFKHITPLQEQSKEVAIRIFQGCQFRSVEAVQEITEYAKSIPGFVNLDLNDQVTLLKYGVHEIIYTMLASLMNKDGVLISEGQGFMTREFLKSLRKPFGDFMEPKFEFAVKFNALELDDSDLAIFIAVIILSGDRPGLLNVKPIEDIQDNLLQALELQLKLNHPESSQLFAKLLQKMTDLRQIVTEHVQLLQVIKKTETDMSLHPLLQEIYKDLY
Sequence of Thyroid hormone receptor beta (Homo sapiens) (P10828 whole entry, looked up): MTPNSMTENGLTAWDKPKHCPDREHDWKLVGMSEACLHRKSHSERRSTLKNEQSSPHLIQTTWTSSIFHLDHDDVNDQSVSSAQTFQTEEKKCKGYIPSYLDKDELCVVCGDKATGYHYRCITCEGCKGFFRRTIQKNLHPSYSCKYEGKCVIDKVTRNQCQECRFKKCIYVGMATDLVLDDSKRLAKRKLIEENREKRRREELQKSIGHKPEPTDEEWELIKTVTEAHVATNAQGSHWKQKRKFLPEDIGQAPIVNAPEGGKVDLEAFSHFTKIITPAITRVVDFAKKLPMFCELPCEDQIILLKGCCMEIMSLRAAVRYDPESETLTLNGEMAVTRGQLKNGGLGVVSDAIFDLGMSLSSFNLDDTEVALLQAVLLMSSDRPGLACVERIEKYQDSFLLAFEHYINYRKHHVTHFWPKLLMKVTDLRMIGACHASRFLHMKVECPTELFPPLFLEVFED

O=C(O)CCCc1c[nH]c2ccccc12
inactive: activation [1] -4.22% | outcome [2] | outcome [4] | outcome [5] | outcome [6] | outcome [7] | outcome [8] | max response [10] 6.54%
35.4%: max response [3]
7.98%: max response [9]
